Screening results: PubChem BioAssay, Broad Institute
Shown is part of a subset that was picked to be rich in hits.
BL2 CD40 inh: CD40 pathway inhibition in BL2 cells; BL2 NF-kB luciferase reporter, CD40L-induced, 4 h; inhibition, % at 10 µM; hit rate 0.94% among 83,000; AID 1053188;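 active means mean inhibition of at least 50% with a set share of replicates also reaching that level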;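 further: 0% = neutral control wells and 100% = IKK inhibitor VII at 50 µM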
* hit, by the source's call; [ ] = remark or other dose.

SMILES	BL2 CD40 inh
CC(C)(C)OC(=O)CC(S(=O)(=O)c1ccccc1)S(=O)(=O)c1ccccc1	67*
O=C(COC(=O)c1ccccc1-c1ccccc1[N+](=O)[O-])c1ccccc1	-12
COCC#Cc1ccc([C@@H]2[C@H](CO)N3C(=O)CN(C(=O)c4ccncc4)C[C@@H]23)cc1	-6[25 µM]
COc1cccc(NC(=O)N2CC(=O)N3[C@H](CO)[C@@H](c4ccc(C#CCC5CCCC5)cc4)[C@H]3C2)c1	64*[25 µM]
Cc1noc(C)c1CSCC(=O)N(C)CC(=O)Nc1ccc(Cl)c(Cl)c1	-3
COc1ccc(NC(=O)N(C)C[C@@H]2Oc3ccc(NS(=O)(=O)c4ccc(F)cc4)cc3C(=O)N([C@H](C)CO)C[C@@H]2C)cc1	1
CC(C)(C)[S@@](=O)N1Cc2cc(C(=O)N3CCOCC3)nc(-c3cccc(-c4ccccc4F)c3)c2[C@H]1CCO	-8[25 µM]
Cc1cc(Br)ccc1SCC(=O)Nc1cccnc1	2
CN(C)C(=O)[C@H]1[C@H](CO)[C@H]2Cn3c(cccc3=O)[C@H]2N1C(=O)C1CCCC1	5
CCCCNC(=O)C1(C)CCN1C(=O)c1cc(-c2cccs2)oc1C (configuration not stated)	105*
O=C(NCC[C@@H]1CC[C@@H](NS(=O)(=O)c2cccc(F)c2)[C@H](CO)O1)C1CCCC1	3
Cc1ccc(-c2cc(-c3ccccc3)c(C#N)c(N)n2)o1	46*
Nc1cc(Nc2ccc(S(N)(=O)=O)cc2)ncn1	-28[25 µM]
Cc1cc(SCC(=O)NC2(C#N)CCCCC2)nc2c(C)cccc12	-2
N#C[C@H]1[C@H](c2ccc(-c3cncnc3)cc2)[C@H](CO)N1C(=O)CN1CCOCC1	-18[25 µM]
CC(C)COC(=O)N(C)C[C@H]1OCc2ccccc2-c2c(n(C)c3ccccc23)C(=O)N([C@H](C)CO)C[C@@H]1C	-2[25 µM]
C[C@H](NC(=O)C[C@@H]1C[C@@H]2c3cc(NC(=O)NC4CCCC4)ccc3O[C@@H]2[C@H](CO)O1)c1ccccc1	1
COc1ccc(Sc2nnc(-c3ccccc3)cc2C#N)cc1	1
O=C(N/N=C1\CCc2ccccc21)c1ccccc1O	25
Cc1ccc(S(=O)(=O)N(C)C[C@@H]2OCCCC[C@@H](C)Oc3ccc(NS(=O)(=O)c4ccc(F)cc4)cc3C(=O)N([C@@H](C)CO)C[C@H]2C)cc1	27
CN1C[C@H]2[C@@H](c3ccccc31)[C@@H](CO)N2C(=O)CN1CCOCC1	3[25 µM]
Cc1ccc(CN2C(=O)S/C(=C\c3ccccc3OCC(=O)O)C2=O)cc1	7
CCCCC(C)Sc1nc2c([nH]1)c(=S)n(C)c(=O)n2C (configuration not stated)	-37
Cc1ccc(S(=O)(=O)N2CCCC2CNC(=O)c2ccccc2)cc1 (configuration not stated)	-9
Cn1cnnc1SCc1ccc(C(=O)NN)cc1	3
SMILES	BL2 CD40 inh
COc1ccc(N2CCN(C(=O)Cn3c(=O)c4cccn4c4cccnc43)CC2)cc1	-5
C[C@H](CO)N1C[C@H](C)[C@@H](CN(C)C(=O)NC2CCCCC2)Oc2ccc(NS(=O)(=O)c3cn(C)cn3)cc2CC1=O	-9[25 µM]
CCCNC(=O)N1[C@H](C#N)[C@@H](c2ccc(C#Cc3cccc(F)c3)cc2)[C@@H]1CO	-1[25 µM]
Cc1noc(C)c1S(=O)(=O)Nc1ccc2c(c1)C(=O)N([C@H](C)CO)C[C@H](C)[C@H](CN(C)Cc1ccc3c(c1)OCO3)O2	-25[25 µM]
O=C1CCCn2cc(nn2)COCCN1	2[25 µM]
CO[C@@H]1CN(C)C(=O)c2ccc(NC(=O)C3CCCC3)cc2OC[C@H](C)N(CC2CC2)C[C@H]1C	-4
C[C@@H]1CN([C@H](C)CO)C(=O)c2c(c3ccccc3n2C)-c2ccccc2CO[C@@H]1CN(C)S(=O)(=O)c1ccccc1	8
O=C1C[C@H](c2ccccc2)C(=O)N[C@@H](c2ccccc2)C/C=C\C[C@@H](c2ccccc2)N1	60*[25 µM]
CO[C@@H]1CN(C)C(=O)c2cc(NC(=O)C3CCC3)ccc2OC[C@@H](C)N(C(=O)Nc2ccc(C(F)(F)F)cc2)C[C@H]1C	2
CC[n+]1c(/C=C2/C=C(C)CC(C)(C)C2)sc2ccc(OC)cc21	80*
N#C[C@@H]1[C@@H](c2ccc(C#Cc3ccccc3F)cc2)[C@H](CO)N1C(=O)c1cccnc1	-24[25 µM]
Cc1cnc(C(=O)OC(C)C(=O)Nc2ccc(Cl)cn2)cn1 (configuration not stated)	7
CCCCCCCCNC(C)C(O)c1ccc(SC(C)C)cc1 (configuration not stated)	39*
CN(C)CCCNC(=O)[C@H]1[C@H](CO)[C@H]2Cn3c(ccc(C4=CCCC4)c3=O)[C@H]2N1CCC(F)(F)F	-4[25 µM]
Cc1ccnc(Sc2ccc([N+](=O)[O-])cn2)n1	-15
O=C1N[C@H](Cc2ccccc2)COCc2cn(nn2)CC[C@H]1Cc1ccccc1	-2
Cc1ccc2nc(-c3cc(-c4ccccc4)no3)cn2c1	63*
CC(=O)c1ccc(N2CCN(C(=O)Cc3cccs3)CC2)cc1	-18
N#C[C@@H]1[C@H](c2ccc(C#Cc3ccccc3F)cc2)[C@@H](CO)N1C(=O)C1CCC1	81*
C#C[C@]1(O)CC[C@H]2[C@@H]3CCc4cc(OC)ccc4[C@H]3CC[C@@]21C	10
O=C(Nc1ccccc1F)N1C[C@@H]2[C@H](c3ccccc31)[C@@H](CO)N2C(=O)C1CC1	-10
COc1ccc(NC(=O)Nc2ccc3c(c2)C(=O)N([C@@H](C)CO)C[C@@H](C)[C@@H](CN(C)Cc2ccc(C(F)(F)F)cc2)OCCCC[C@@H](C)O3)cc1	1
O=C(c1cc(-c2ccc3c(c2)OCO3)on1)N1CCCCC1	54*
COc1ccc(CNC(=O)C[C@H]2C=C[C@@H](NC(=O)c3ccc4c(c3)OCO4)[C@H](CO)O2)cc1	8
N#C[C@H]1[C@H](c2ccc(C#Cc3ccccc3F)cc2)[C@@H](CO)N1C(=O)C1CCCC1	56*
SMILES	BL2 CD40 inh
O=C(NC1CC1)c1ccc(-c2nc3ccccc3s2)s1	75*
O=C(Nc1ccc(C(F)(F)F)cc1)N1C[C@@H]2N[C@H](C1)C2c1ccc(/C=C/c2ccccc2)cc1 (some centres not stated)	45
O=C(Nc1ccccc1)NC1CC(C(=O)O)Nc2cc(Cl)cc(Cl)c21 (configuration not stated)	4[25 µM]
N#C[C@@H]1[C@@H](c2ccccc2-c2ccc(F)cc2)[C@H](CO)N1C(=O)NC1CCCCC1	59*[25 µM]
CN1C[C@H]2[C@@H](c3ccccc31)[C@H](CO)N2Cc1ccccc1F	-1[25 µM]
CC=Cc1ccc2n(c1=O)C[C@@H]1[C@@H](CO)[C@H](C(=O)NCCc3cn(C)cn3)N(C(=O)C3CC3)[C@H]21 (mixture of isomers)	-1[25 µM]
Cc1ccc(S(=O)(=O)N(C)C[C@H]2OCc3cnnn3CCCC(=O)N([C@H](C)CO)C[C@@H]2C)cc1	5
CC(C)[C@@H](C)NC(=O)N(C)C[C@H]1OCc2ccccc2-c2ccccc2C(=O)N([C@@H](C)CO)C[C@H]1C	-5
CC(=O)Nc1ccccc1OCC(=O)c1cc(C)n(Cc2cccs2)c1C	14
C/C(=N\OCC(=O)Nc1nc2ccccc2s1)c1ccccc1	13
CN(C)c1ccc2c(c1)[C@@H]1C[C@@H](CC(=O)NCCc3ccccc3)O[C@@H](CO)[C@@H]1O2	-11[25 µM]
